Experimental data taken from PubChem BioAssay (EPA / NIEHS).
Activity calls are given as the source filed them. How the source made its calls: active means hit-call score of the fitted dose curve at least 0.9, where 1 is the maximum; inactive means score below 0.9.

Legend:
[1] = target: CCAAT/enhancer-binding protein beta (Homo sapiens) (UniProt P17676); experiment: ATG_C_EBP_CIS: Attagene CIS-FACTORIAL HepG2 Assay for human CCAAT/Enhancer Binding Protein (C/EBP) beta (AID 2282927); settings: HepG2 Attagene cis-factorial transcription factor reporter; actives raise or lower the signal
Chain of CCAAT/enhancer-binding protein beta (Homo sapiens) (P17676 whole entry, looked up): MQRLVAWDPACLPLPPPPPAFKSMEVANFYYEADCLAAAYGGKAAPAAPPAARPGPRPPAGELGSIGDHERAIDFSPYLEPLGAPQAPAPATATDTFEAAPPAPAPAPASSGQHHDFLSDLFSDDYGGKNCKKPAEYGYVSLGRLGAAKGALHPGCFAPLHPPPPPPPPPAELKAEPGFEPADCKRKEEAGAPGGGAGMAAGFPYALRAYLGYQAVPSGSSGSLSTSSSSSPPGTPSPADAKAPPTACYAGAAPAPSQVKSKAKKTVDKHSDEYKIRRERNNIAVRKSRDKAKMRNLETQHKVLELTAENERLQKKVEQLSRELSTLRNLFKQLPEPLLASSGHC
Summary of the method: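 HepG2 transiently transfected with multiplexed reporter units under cis-regulatory promoters reporting endogenous C/EBPb activity. After 24 h exposure, reporter mRNA assayed by RT-PCR, fluorescent labelling, HpaI digestion and capillary electrophoresis; bidirectional fitting versus DMSO.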

[2] = ATG_CMV_CIS: Attagene CIS-FACTORIAL HepG2 Assay for human CMV (Internal Marker) (AID 2282928); settings: HepG2 CMV promoter reporter, transcription factor profiling; actives raise or lower the signal;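 further: endpoint acts as a background internal control marker rather than a target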
Summary of the method: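 HepG2 cells transiently transfected with multiple cis-regulated reporter units; 24 h compound exposure. Reporter mRNA quantified by RT-PCR, 6-FAM primer-extension labeling, HpaI digestion and capillary electrophoresis; bidirectional fitting against DMSO baseline.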

[3] = ATG_DR4_LXR_CIS: Attagene CIS-FACTORIAL HepG2 Assay for human Liver X Receptor (LXR), DR4 submotif (AID 2282929); settings: HepG2 Attagene DR4 cis-reporter, mRNA transcription; actives raise or lower the signal
Summary of the method: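 Transiently transfected HepG2 liver cells; cis-regulated reporters; 24 h dosing. RT-PCR plus CE read-out of reporter mRNA. DMSO baseline, bidirectional curve fitting.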

[4] = target: Aryl hydrocarbon receptor (Homo sapiens) (UniProt P35869); experiment: ATG_Ahr_CIS: Attagene CIS-FACTORIAL HepG2 Assay for human Aryl Hydrocarbon Receptor (Ahr) (AID 2282930); settings: HepG2 AhR cis-factorial reporter transcription; actives raise or lower the signal
Chain of Aryl hydrocarbon receptor (Homo sapiens) (P35869 whole entry, looked up): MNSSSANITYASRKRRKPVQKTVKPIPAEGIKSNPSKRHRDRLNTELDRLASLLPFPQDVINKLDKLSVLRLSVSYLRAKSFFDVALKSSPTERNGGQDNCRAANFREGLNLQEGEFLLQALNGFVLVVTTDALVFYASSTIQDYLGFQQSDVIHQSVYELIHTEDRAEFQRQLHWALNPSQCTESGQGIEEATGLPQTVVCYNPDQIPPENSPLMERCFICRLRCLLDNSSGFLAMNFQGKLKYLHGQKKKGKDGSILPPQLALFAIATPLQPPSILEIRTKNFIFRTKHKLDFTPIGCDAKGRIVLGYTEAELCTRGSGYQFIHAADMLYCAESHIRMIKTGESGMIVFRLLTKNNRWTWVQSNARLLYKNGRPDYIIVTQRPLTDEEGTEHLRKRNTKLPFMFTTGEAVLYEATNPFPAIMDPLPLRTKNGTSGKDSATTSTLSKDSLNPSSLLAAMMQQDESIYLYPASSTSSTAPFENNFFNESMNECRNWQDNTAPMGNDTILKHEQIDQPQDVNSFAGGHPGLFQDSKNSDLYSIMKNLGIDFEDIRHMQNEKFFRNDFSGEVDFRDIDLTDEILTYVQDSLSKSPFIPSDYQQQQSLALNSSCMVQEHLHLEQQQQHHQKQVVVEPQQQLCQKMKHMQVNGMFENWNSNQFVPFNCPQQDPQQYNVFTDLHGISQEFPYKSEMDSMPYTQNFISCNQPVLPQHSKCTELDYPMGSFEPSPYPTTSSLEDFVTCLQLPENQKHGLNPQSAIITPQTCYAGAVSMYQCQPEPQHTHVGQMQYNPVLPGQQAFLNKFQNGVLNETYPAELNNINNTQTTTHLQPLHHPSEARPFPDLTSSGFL
Summary of the method: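 HepG2 cells transiently transfected with cis-element-driven multiplexed reporter units; endogenous AhR activity read as reporter mRNA 24 h after dosing, via RT-PCR, 6-FAM labelling, HpaI digestion and capillary electrophoresis. Bidirectional fit relative to DMSO.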

[5] = ATG_AP_1_CIS: Attagene CIS-FACTORIAL HepG2 Assay for human Activator Protein 1 (AP-1) (AID 2282931); settings: HepG2 Attagene cis-factorial AP-1 reporter mRNA; actives raise or lower the signal
Summary of the method: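 We transfected HepG2 cells transiently with a set of cis-regulated reporter transcription units, dosed them for 24 h, and quantified reporter mRNA via RT-PCR and capillary electrophoresis, scoring gain or loss of signal relative to DMSO.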

[6] = ATG_AP_2_CIS: Attagene CIS-FACTORIAL HepG2 Assay for human Activator Protein 2 (AP-2) (AID 2282932); settings: HepG2 AP-2 cis-reporter, Attagene transcription factor profiling; actives raise or lower the signal
Summary of the method: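 HepG2 cells transiently transfected with cis-element reporter units and exposed for 24 h. Reporter mRNA measured by RT-PCR, FAM labelling, HpaI digestion and capillary electrophoresis. Changes in either direction fitted relative to DMSO.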

[7] = ATG_BRE_CIS: Attagene CIS-FACTORIAL HepG2 Assay for human Bone Morphogenetic Protein (BMP) Response Element (BRE) (AID 2282933); settings: HepG2 BMP response element reporter, Attagene transcription factor profiling; actives raise or lower the signal
Summary of the method: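 Gain- or loss-of-signal was derived by bidirectional fitting against DMSO controls. The signal came from reporter mRNA, measured by RT-PCR and capillary electrophoresis, in HepG2 cells transiently carrying multiple reporter units and dosed for 24 h.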

[8] = target: Retinoic acid receptor alpha (Homo sapiens) (UniProt P10276); experiment: ATG_DR5_RAR_CIS: Attagene CIS-FACTORIAL HepG2 Assay for human Retinoic Acid Receptor Alpha (RARE), DR5 submotif (AID 2282934); settings: HepG2 Attagene cis-factorial RARE DR5 reporter, mRNA; actives raise or lower the signal
Chain of Retinoic acid receptor alpha (Homo sapiens) (P10276 whole entry, looked up): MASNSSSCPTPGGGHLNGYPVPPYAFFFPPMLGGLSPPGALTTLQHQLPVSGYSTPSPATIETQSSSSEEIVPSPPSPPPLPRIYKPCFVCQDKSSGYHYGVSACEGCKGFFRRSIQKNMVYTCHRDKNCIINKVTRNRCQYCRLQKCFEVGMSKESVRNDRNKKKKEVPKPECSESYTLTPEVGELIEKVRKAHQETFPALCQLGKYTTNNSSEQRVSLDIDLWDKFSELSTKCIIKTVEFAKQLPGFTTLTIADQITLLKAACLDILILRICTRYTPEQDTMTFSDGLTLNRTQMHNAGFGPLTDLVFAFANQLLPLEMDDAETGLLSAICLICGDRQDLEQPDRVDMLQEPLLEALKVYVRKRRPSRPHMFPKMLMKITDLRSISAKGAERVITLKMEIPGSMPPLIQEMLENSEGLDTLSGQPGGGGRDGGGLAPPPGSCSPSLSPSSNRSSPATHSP
Summary of the method: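 HepG2 cells transiently transfected with multiplexed reporter units; DR5 cis-element drives reporter through endogenous transcription factors. After 24 h dosing, reporter mRNA quantified by RT-PCR, fluorescent labeling, HpaI digestion and capillary electrophoresis; bidirectional fitting versus DMSO.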

[9] = target: Transcription factor E2F1 (Homo sapiens) (UniProt Q01094); experiment: ATG_E2F_CIS: Attagene CIS-FACTORIAL HepG2 Assay for human E2F Transcription Factor 1 (AID 2282935); settings: HepG2 Attagene cis-reporter, E2F reporter RNA transcripts; actives raise or lower the signal
Chain of Transcription factor E2F1 (Homo sapiens) (Q01094 whole entry, looked up): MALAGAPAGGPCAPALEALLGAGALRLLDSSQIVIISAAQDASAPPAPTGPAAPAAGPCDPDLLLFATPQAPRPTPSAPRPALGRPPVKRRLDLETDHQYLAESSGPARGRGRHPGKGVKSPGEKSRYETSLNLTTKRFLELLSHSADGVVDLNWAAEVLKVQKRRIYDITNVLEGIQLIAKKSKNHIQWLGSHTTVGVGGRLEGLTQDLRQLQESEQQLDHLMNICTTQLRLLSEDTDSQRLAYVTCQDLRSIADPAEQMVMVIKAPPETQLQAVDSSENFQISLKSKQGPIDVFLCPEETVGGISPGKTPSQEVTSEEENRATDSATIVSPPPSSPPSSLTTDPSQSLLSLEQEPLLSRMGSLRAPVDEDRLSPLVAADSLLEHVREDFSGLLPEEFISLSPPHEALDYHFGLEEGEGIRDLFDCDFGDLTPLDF
Summary of the method: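 Endogenous E2F1 activity read through cis-promoter reporter units transfected into HepG2. After 24 h compound treatment, reporter mRNA measured by RT-PCR, HpaI digestion and capillary electrophoresis. Bidirectional fit versus DMSO.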

[10] = ATG_M_61_CIS: Attagene CIS-FACTORIAL HepG2 Assay for M61 Transcription Factor (Internal Marker) (AID 2282937); settings: HepG2 Attagene CIS-FACTORIAL M61 internal marker reporter; actives raise or lower the signal
Summary of the method: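 Multiplexed reporter mRNA assay, HepG2 human hepatoma cells, 24 h treatment. Signal: FAM-labelled, HpaI-digested RT-PCR fragments by CE. Fit: bidirectional, baseline DMSO.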

[11] = ATG_EGR_CIS: Attagene CIS-FACTORIAL HepG2 Assay for human Early Growth Response 1 (EGR1) (AID 2282938); settings: HepG2 Attagene CIS-FACTORIAL EGR reporter mRNA; actives raise or lower the signal
Summary of the method: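 Multiplexed cis-reporter system in human hepatoma HepG2 cells, transiently transfected. Cells are dosed for 24 h; reporter transcripts are amplified, fluorescently tagged and sized by capillary electrophoresis, with DMSO as negative control.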

[12] = ATG_M_19_CIS: Attagene CIS-FACTORIAL HepG2 Assay for M19 Transcription Factor (Internal Marker) (AID 2282939); settings: HepG2 Attagene CIS-FACTORIAL M19 internal marker reporter; actives raise or lower the signal
Summary of the method: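 Following a 24 h exposure, RNA from transfected HepG2 cells was reverse-transcribed, PCR-amplified with reporter-specific primers, end-labelled with 6-FAM and HpaI-digested before capillary separation. Values represent gain or loss versus DMSO.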

[13] = ATG_Ets_CIS: Attagene CIS-FACTORIAL HepG2 Assay for human Erythroblast Transformation Specific (ETS) (AID 2282941); settings: HepG2 ETS cis-reporter transcription, actives raise or lower the signal
Summary of the method: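 HepG2 cells transiently transfected with cis-promoter reporter transcription units were dosed for 24 h; reporter mRNA was measured by RT-PCR, 6-FAM primer extension, HpaI digestion and capillary electrophoresis, with bidirectional fitting against DMSO baseline.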

[14] = target: Hepatocyte nuclear factor 3-beta (Homo sapiens) (UniProt Q9Y261); experiment: ATG_FoxA2_CIS: Attagene CIS-FACTORIAL HepG2 Assay for human Forkhead box A2 (FOXA2) (AID 2282942); settings: HepG2 cis-reporter transcription factor activity, 24 h; actives raise or lower the signal
Chain of Hepatocyte nuclear factor 3-beta (Homo sapiens) (Q9Y261 whole entry, looked up): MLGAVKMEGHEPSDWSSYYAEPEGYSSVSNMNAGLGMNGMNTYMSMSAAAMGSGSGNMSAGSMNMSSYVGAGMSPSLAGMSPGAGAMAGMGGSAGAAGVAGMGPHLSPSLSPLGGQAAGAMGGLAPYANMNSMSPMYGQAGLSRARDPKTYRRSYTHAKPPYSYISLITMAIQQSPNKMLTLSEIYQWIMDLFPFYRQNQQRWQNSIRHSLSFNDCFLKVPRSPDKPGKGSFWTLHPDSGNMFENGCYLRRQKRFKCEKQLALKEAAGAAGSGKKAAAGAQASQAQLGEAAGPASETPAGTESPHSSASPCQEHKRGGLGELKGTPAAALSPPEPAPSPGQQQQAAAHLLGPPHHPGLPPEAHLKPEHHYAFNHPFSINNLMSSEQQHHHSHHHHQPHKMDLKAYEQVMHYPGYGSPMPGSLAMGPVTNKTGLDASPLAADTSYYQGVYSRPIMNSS
Summary of the method: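 Multiplexed cis-element reporter assay in transiently transfected HepG2. Twenty-four hours post-dosing, RNA was reverse-transcribed, amplified, FAM-labelled, HpaI-digested and separated by CE. Activity gain or loss relative to DMSO.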

[15] = ATG_FoxO_CIS: Attagene CIS-FACTORIAL HepG2 Assay for human Forkhead box O (FoxO) (AID 2282943); settings: HepG2 Attagene cis-reporter, FoxO element, mRNA; actives raise or lower the signal
Summary of the method: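 HepG2 cells transiently transfected with cis-element-driven reporter units report endogenous FoxO activity. After 24 h chemical exposure, reporter mRNA quantified by RT-PCR, fluorescent labeling, HpaI digestion and capillary electrophoresis; bidirectional fit versus DMSO.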

[16] = ATG_GATA_CIS: Attagene CIS-FACTORIAL HepG2 Assay for human GATA Binding Protein (AID 2282944); settings: HepG2 GATA cis-element reporter, Attagene multiplex mRNA; actives raise or lower the signal
Summary of the method: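 DMSO serves as negative control and baseline for bidirectional fitting of reporter mRNA changes. HepG2 cells bearing transiently transfected cis-promoter reporters were exposed 24 h; transcripts detected via RT-PCR and capillary electrophoresis.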

[17] = ATG_GLI_CIS: Attagene CIS-FACTORIAL HepG2 Assay for human Zinc Finger Protein GLI1 (AID 2282945); settings: HepG2, Attagene cis-factorial reporter mRNA, GLI element; actives raise or lower the signal
Summary of the method: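 Transiently transfected HepG2 cells report endogenous transcription factor activity via cis-element-driven reporter units. After 24 h compound exposure, reporter mRNA was measured by RT-PCR with capillary electrophoresis; bidirectional fitting against DMSO baseline.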

[18] = ATG_E_Box_CIS: Attagene CIS-FACTORIAL HepG2 Assay for human Enhancer Box (E-box) (AID 2282936); settings: HepG2 E-box cis-reporter transcription, actives raise or lower the signal
Summary of the method: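 HepG2 cells transiently transfected with multiplexed cis-element reporter units, dosed 24 h; reporter mRNA quantified by RT-PCR, 6-FAM labelling, HpaI digestion and capillary electrophoresis. E-box (USF1) signal fitted bidirectionally vs DMSO.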

[19] = ATG_ERE_CIS: Attagene CIS-FACTORIAL HepG2 Assay for Estrogen Response Element (ERE) (AID 2282940); settings: HepG2 ERE cis-reporter, Attagene RNA transcript; actives raise or lower the signal
Summary of the method: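 HepG2, transient cis-reporter units, 24 h exposure. RNA isolated, oligo(dT) RT, reporter-specific PCR, FAM extension, HpaI cut, CE detection. Gain/loss-of-signal vs DMSO.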

Measured: AC50

CC(C)=CCCC(C)CC(=O)O (stereo unspecified)
inactive: [1] | [2] | [3] | [4] | [5] | [6] | [7] | [8] | [9] | [10] | [11] | [12] | [13] | [14] | [15] | [16] | [17]

Clc1ccc(C(c2ccccc2Cl)C(Cl)Cl)cc1 (stereo unspecified)
active: [2] 100 µM | [3] 25.2 µM | [4] 65.6 µM | [5] 100 µM | [12] 100 µM | [15] 69.8 µM | [17] 53.7 µM
inactive: [1] | [6] | [7] | [8] | [9] | [11] | [13] | [14] | [16]

COCCc1ccc(OCC(O)CNC(C)C)cc1 (stereo unspecified)
inactive: [1] | [2] | [3] | [4] | [5] | [6] | [7] | [8] | [9] | [18] | [10] | [11] | [12] | [13] | [14] | [15] | [16] | [17]

Cc1ccc(C)o1
inactive: [1] | [2] | [3] | [4] | [5] | [6] | [7] | [8] | [9] | [18] | [10] | [11] | [12] | [13] | [14] | [15] | [16] | [17]

C[C@H](CCC(=O)NCC(=O)O)[C@H]1CC[C@H]2[C@@H]3[C@H](O)C[C@@H]4C[C@H](O)CC[C@]4(C)[C@H]3C[C@H](O)[C@]12C
inactive: [1] | [2] | [3] | [4] | [5] | [6] | [7] | [8] | [9] | [10] | [11] | [12] | [13] | [14] | [15] | [16] | [17]

C[C@H]1C[C@@H](O)CC(C)(C)C1
inactive: [1] | [2] | [3] | [4] | [5] | [6] | [7] | [8] | [9] | [18] | [10] | [11] | [12] | [14] | [15] | [17]

CCC(=O)O[C@@H]1C[C@H]2CC[C@]1(C)C2(C)C
inactive: [1] | [2] | [3] | [4] | [5] | [6] | [7] | [8] | [9] | [18] | [10] | [11] | [12] | [13] | [14] | [15] | [16] | [17]

CCOC(=O)[C@@H](C)Oc1ccc(Oc2nc3ccc(Cl)cc3o2)cc1
inactive: [1] | [2] | [4] | [5] | [6] | [8] | [9] | [18] | [10] | [11] | [12] | [13] | [14] | [15] | [16] | [17]
active: [3] 152 µM | [7] 156 µM

CC(C)CCOC(=O)c1ccccc1
inactive: [1] | [2] | [3] | [5] | [6] | [7] | [8] | [9] | [18] | [10] | [11] | [12] | [13] | [14] | [15] | [16] | [17]

CC(=O)O[C@@H]1CC2CCC1(C)C2(C)C (stereo partly specified)
inactive: [1] | [2] | [3] | [4] | [5] | [6] | [7] | [9] | [10] | [11] | [12] | [13] | [14] | [15] | [16] | [17]

CCCC(=O)C(CC)Sc1ccoc1C (stereo unspecified)
inactive: [1] | [2] | [3] | [4] | [6] | [7] | [8] | [18] | [10] | [11] | [12] | [13] | [14] | [15] | [16] | [17]
active: [5] 26.5 µM | [19] 88.9 µM

Nc1ccc2cc(S(=O)(=O)O)cc(O)c2c1N=Nc1ccccc1C(F)(F)F
active: [4] 12.6 µM
inactive: [1] | [2] | [3] | [5] | [6] | [7] | [9] | [18] | [11] | [12] | [13] | [14] | [15] | [16] | [17]

CC1C2CC(CC2C2CCCC(O)C2)C1(C)C (stereo unspecified)
inactive: [1] | [2] | [3] | [4] | [5] | [6] | [7] | [8] | [9] | [18] | [10] | [11] | [12] | [13] | [14] | [15] | [16] | [17]

COc1ccc(N=Nc2cc(C)c(N=Nc3ccc(S(=O)(=O)O)cc3)cc2OC)cc1
active: [1] 42.9 µM | [3] 74.3 µM | [4] 4.25 µM | [18] 100 µM | [13] 166 µM | [16] 100 µM
inactive: [2] | [5] | [6] | [7] | [8] | [9] | [10] | [11] | [12] | [14] | [15] | [17]
